TEAD-YAP inh – TEAD-YAP interaction inhibition; 1.4% of 640,000 active; HEK-TIYL cells, TEAD-Gal4/YAP UAS-luciferase luminescence; inhibition, % at 9.12 µM; in the data active = inhibition above about 32%;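 also: 0% = median of test compound wells and 100% = reference inhibitor wells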
MITF primary – human MITF inhibition, primary screen | O75030 | AlphaScreen MITF homodimerization, bead proximity signal | inhibition, % at 2.6 µM | 0.91% of 650,000 active; in the data active = inhibition above about 50%;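 also: 0% = vehicle wells with protein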
GPR151 ag – activators of human GPR151. Q8TDV0. PathHunter beta-arrestin GPR151 cells, luminescence. activation, % at 11.2 µM. 1% of 650,000 active; in the data active = activation above about 4.9%;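 also: 0% = median of compound wells and 100% = cells with positive control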
FBW7 act – human FBW7 E3 ligase activation, primary screen. Q969H0. AlphaScreen FBW7–phospho-cyclin E peptide binding, activator screen. normalized activity (activation), % at 26.1 µM. 0.13% of 650,000 active. AID 1259310; in the data active = normalized activity above about 1.9%;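 also: purified mutant Fbw7 with reduced substrate affinity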
Target sequence (Q969H0 whole entry, looked up): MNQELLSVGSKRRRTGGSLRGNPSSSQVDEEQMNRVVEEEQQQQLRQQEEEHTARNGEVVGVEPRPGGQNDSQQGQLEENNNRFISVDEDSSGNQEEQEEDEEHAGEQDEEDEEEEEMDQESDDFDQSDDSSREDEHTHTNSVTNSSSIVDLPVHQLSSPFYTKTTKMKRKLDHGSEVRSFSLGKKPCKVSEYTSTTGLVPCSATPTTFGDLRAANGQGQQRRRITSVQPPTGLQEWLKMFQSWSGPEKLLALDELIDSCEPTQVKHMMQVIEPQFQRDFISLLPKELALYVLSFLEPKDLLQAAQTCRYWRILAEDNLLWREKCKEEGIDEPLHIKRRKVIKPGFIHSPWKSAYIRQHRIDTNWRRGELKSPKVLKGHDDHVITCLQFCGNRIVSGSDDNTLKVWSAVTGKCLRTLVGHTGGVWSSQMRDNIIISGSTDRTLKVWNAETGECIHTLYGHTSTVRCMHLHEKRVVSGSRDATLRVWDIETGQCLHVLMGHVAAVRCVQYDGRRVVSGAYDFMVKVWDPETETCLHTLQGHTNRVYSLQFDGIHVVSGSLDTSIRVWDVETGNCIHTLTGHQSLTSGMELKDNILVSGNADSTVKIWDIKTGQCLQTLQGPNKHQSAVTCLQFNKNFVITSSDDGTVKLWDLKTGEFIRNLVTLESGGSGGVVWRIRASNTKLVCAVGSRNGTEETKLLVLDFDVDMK
MITF inh conf – human MITF inhibition, confirmation; shares compounds with MITF primary; AlphaScreen MITF homodimerization, biotin/His-MITF beads; inhibition, % at 2.6 µM; 16% of 4,700 active;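 active = inhibition above a cutoff derived from the DMSO control wells, cut at about 28% in these data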;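 also: 0% = MITF dimer wells with DMSO only; inhibitors lower the bead chemiluminescence by keeping MITF from dimerizing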
AlphaScreen DR – AlphaScreen optical interference, dose response counter-screen | shares compounds with MITF primary | AlphaScreen optical interference counterscreen, cell-free | IC50, µM | 6% of 480 active; call rule not given here
AlphaScreen intf2 – AlphaScreen optical interference, counter-screen; shares compounds with MITF primary; AID 1259376; inhibition, % at 2.6 µM; LysRS AlphaScreen counterscreen, signal interference, triplicate; 7.6% of 4,700 active;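 active = inhibition above a cutoff derived from the DMSO control wells, cut at about 30% in these data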
Numbers without * were called inactive; . = not tested or not shown. This is a sample that favours compounds with a hit; in the whole collection about 3.5% have one here.

SMILES | TEAD-YAP inh | MITF primary | GPR151 ag | FBW7 act | MITF inh conf | AlphaScreen intf2 | others
O=C(NCc1ccc2c(c1)OCO2)C1(S(=O)(=O)c2ccc(Cl)cc2)CC1 | 10 | 88* | 1 | 0 | -2 | -4
COc1ccc(-c2[nH]nc3nc(-c4cc(OC)c(O)c(OC)c4)cc(C(=O)O)c23)cc1 | -4 | 70* | 1 | 0 | 19 | 27
Cc1ccc(CN2CCN(C(=O)c3ccncc3)CC2)cc1 | 1 | 65* | 3 | 0 | -1 | -4
COc1oc(-c2ccc(F)cc2)nc1C(F)(F)F | -1 | 54* | -2 | 0 | 9 | 14
C(=N\Nc1nncc2ccccc12)/c1ccccn1 | 78* | 82* | -2 | 0 | 18 | 29
O=C1NN(c2ccc(F)c(Cl)c2)C(=O)/C1=C\c1ccc(Br)cc1 | 7 | 19 | -1 | 1 | . | .
NC(=O)c1ccc(-c2cccs2)s1 | -6 | 59* | 0 | 0 | 39* | 3 | AlphaScreen DR=>7.3
Fc1ccc(C2CCN(Cc3ccncc3)CC2)cc1 | 17 | 60* | 0 | 0 | 0 | 13
Nc1cccc(NC(=O)c2cccc(N)c2)c1 | -12 | 23 | -1 | 1 | . | .
Cc1ncc(CO)c(/C=N/Nc2ccc(C(F)(F)F)cc2[N+](=O)[O-])c1O | 4 | -10 | 1 | 0 | . | .
COc1cc(C(=O)N2N=C(c3ccc4ccccc4c3)CC2c2ccccc2)cc(OC)c1OC (stereo not given) | 1 | 18 | 0 | 0 | . | .
CCC(C)(C)NC(=O)CSc1nc2ccccc2n1CC(=O)Nc1ccccc1F | 15 | 29 | -2 | 1 | . | .
COc1ccc(C2=CC(c3cc(OC)ccc3OC)n3nnnc3N2)cc1 (stereo not given) | -4 | 4 | 0 | 0 | . | .
CC(C)(C)C(=O)COC(=O)[C@@H]1CC(O)CN1S(=O)(=O)c1ccc(F)cc1 (stereo not given in full) | 13 | 60* | 2 | 0 | 0 | -2
COCCOC(=O)C1=C(C)NC(=S)NC1c1ccc(Br)cc1 (stereo not given) | -8 | 12 | -1 | 0 | . | .
O=S(=O)(c1ccc(Br)cc1)n1c(SCc2cccc(F)c2)nc2ccccc21 | -58 | 110* | 0 | 0 | -11 | -7
O=C(CN1CCOCC1)Nc1ccccc1N1CCCCCC1 | -2 | 69* | 0 | 0 | 15 | 11
OCCNc1nc(Nc2ccncn2)nc2c1ncn2C1CCCCC1 | -27 | 15 | -1 | 0 | . | .
Nc1nc(CSc2nnc(-c3cccc(F)c3)n2-c2ccccc2)nc(N2CCOCC2)n1 | -9 | 51* | -1 | 0 | 7 | 7
CN1C(N)=NC(=O)/C1=C/c1ccc(-c2ccc([N+](=O)[O-])cc2)o1 | 2 | -9 | 1 | 1 | . | .
CCC1=NN2C(=N)/C(=C/c3cc(I)c(OCCOc4ccc(C)c(C)c4)c(OC)c3)C(=O)N=C2S1 | 6 | 11 | -1 | 0 | . | .
O=C(c1ccccc1F)N1CCN(Cc2cccnc2)CC1 | 9 | 63* | 1 | 0 | -16 | -6
Cc1cccc(NCc2cccc([N+](=O)[O-])c2)c1 | -3 | 69* | 0 | 0 | -4 | -4
CCCNc1nc(Nc2ccccc2)c2cnn(C)c2n1 | 2 | 112* | -1 | 0 | 17 | 12
Cc1ccc(N2C(=O)CC(NC3CCCCC3)C2=O)cc1Cl (stereo not given) | 1 | 24 | -1 | 0 | . | .
SMILES | TEAD-YAP inh | MITF primary | GPR151 ag | FBW7 act | MITF inh conf | AlphaScreen intf2 | others
CC1CN(C(=O)CCC(=O)NC2CCCC2)c2cc(Cl)ccc2O1 (stereo not given) | -4 | -3 | 0 | 0 | . | .
COc1cc(CN2CCN(Cc3ccccc3)CC2)cc2c1OCO2 | -1 | 78* | 0 | 0 | 7 | -2
c1ccc(N2CCCC2=Nc2ccncc2)cc1 | -2 | 68* | 0 | 0 | 6 | 11
COc1ccc(OC(C)C(=O)Nc2ccc(C)c(C)c2)cc1 (stereo not given) | -10 | -18 | -1 | 0 | . | .
CC(=O)NS(=O)(=O)c1ccc(NC(=O)c2ccc([N+](=O)[O-])o2)cc1 | 12 | 64* | 3 | 0 | 40* | -5 | AlphaScreen DR=>6.6
CCOc1ccc(OCCOCCN2CCN(C)CC2)cc1 | 7 | 72* | -1 | 0 | 12 | -6
CCCNS(=O)(=O)c1ccc(CN2C(=O)c3cccnc3C2=O)cc1 | -5 | 4 | 0 | 0 | . | .
COc1ccccc1NC(=O)CN1C(=O)C2C3C=CC(C3)C2C1=O (stereo not given) | -9 | 9 | -1 | 1 | . | .
CN(C)CCCNc1ncnc2sccc12 | -7 | 73* | 0 | 0 | 2 | 11

From PubChem BioAssay
